PubChem BioAssay (EPA / NIEHS)
Active and inactive are the calls of the source. Rule for the calls: active = hit-call score of the fitted dose curve at least 0.9, where 1 is the maximum; inactive = score below 0.9.

Read-out: Cytochrome P450 (CYP1A1), CYP1A1 (gene 1543)
Assay: LTEA_HepaRG_CYP1A1: Life Technologies and Expression Analysis (LTEA) Assay for Cytochrome P450 (CYP1A1) using HepaRG (AID 2283454)
Conditions: mRNA level, 48 h; actives raise or lower the signal
Protocol: LTEA_HepaRG is a cell based, multiplexed-readout assay that uses HepaRG, a human liver cell line, with measurements taken at 48 hours after chemical dosing on a 96-well plate.LTEA_HepaRG_CYP1A1 is one of 102 assay component(s) measured in the LTEA HepaRG cell culture assay. It is a marker of NR mediated metabolism.Data from the assay component LTEA_HepaRG_CYP1A1 was analyzed into 1 endpoint. This assay endpoint, LTEA_HepaRG_CYP1A1, was analyzed with bidirectional fitting relative to DMSO as the negative control and baseline of activity. Using a type of inducible reporter, measures of mRNA induction for gain or loss-of-signal activity can be used to understand regulation of transcription factor activity. To generalize the intended target to other relatable targets, this assay endpoint is annotated to the cyp intended target family, where the subfamily is xenobiotic metabolism.
A total of 1060 chemcials from the ToxCast library were tested in eight-point concentration-response experiments. Cell culture and cytotoxicity assays were conducted at Thermo Fisher Scientific's Custom Services facility (Madison, WI). A single lot of human HepaRG cells (Thermo Fisher Scientific, Frederick, MD) was used for the cell culture experiments. 96-well format collagen type I coated plates of human HepaRG cells were prepared using established methods. Briefly, cryopreserved HepaRG cells were thawed, plated at a density of approximately 100,000 cells/well in HepaRG Thaw, Plate, and General Purpose media (HPRG770, Thermo Fisher Scientific), and incubated for 48 hours. 0.5% DMSO was selected as vehicle control to balance the requisite need of DMSO in HepaRG cultures to maintain differentiation (for example, baseline metabolism, proportions of hepatocytes vs. cholangiocytes), while enabling further hepatic receptor pathway activation (for example, PXR and CAR) in response to chemical exposure. 48 hours after plating, the culture medium was replaced with HepaRG Serum-Free Incudtion Media. Cells were exposed to each test chemical in duplicate and maintained in CO2 incubators for another 48 hours. Chemical plates were thawed to room temperature and 200x concentrations of treatment groups were prepared. 8-point conentration-reponse curves were made with the highest exposure at 100 uM, followed by half-log dilutions, all in 0.5% DMSO. Each test plate contained variouse controls, induction positive controls (1mM phenobarbital), cytotoxicity positive controls ([…] aflatoxin B1), vehicle controls (0.5% DMSO), and total lysis controls (0.5% DMSO). Cell morphology images were taken using an Essen IncuCyte FLR automated microscope, with six 96-well plates imaged in about 24 minutes. Images were captured and exported and JPEG files. Spent culture media was transfered to black-well plates for the LDH assay, and remaining media was sorted at -80 C for later use. Cells were treated with RLT buffer and frozen until shipped for gene expression analysis. Total RNA was isolated from the cell suspension in 75 uL of Buffer RLT (Qiagen, Germantown, MD 20874) by Quintiles/Expression Analysis (Durham, NC) using a custom isolation procedure. Total RNA from each plate well was transferred to a preamplification plate. Fluidigm's 96.96 Dynamic ArrayTM (Fluidigm, Amsterdam, the Netherlands) technology was used for gene expression analyses by quantitative reverse transcription polymerase chain reaction (qRT-PCR, performed by Quintiles/Expression Analysis, Durham, NC)89. Standard TaqManTM Assays (Applied Biosystems/ThermoFisher Scientific, Foster City, CA) were used to assess the expression of 93 genes selected based on their selectivity and sensitivity to important hepatic receptors known to be modulated by environmental chemicals; importance in human hepatocyte functionality; and hepatotoxicity. […]

Compound | AC50 | outcome
Nc1nc(N)nc(NC2CC2)n1 | 50 µM (active) | 
CCC(CC)Nc1c([N+](=O)[O-])cc(C)c(C)c1[N+](=O)[O-] | 29.8 µM (active) | 
CC(Oc1cccc(Cl)c1)C(=O)O (stereo not given) |  | inactive
CC(C)[C@H](C(=O)O[C@H](C#N)c1cccc(Oc2ccccc2)c1)c1ccc(Cl)cc1 | 34.8 µM (active) | 
CNC(=O)ON=C(C)SC |  | inactive
CCOP(=O)(OCC)Oc1cc(C)nc(C(C)C)n1 | 50.2 µM (active) | 
CCNc1nc(Cl)nc(NC(C)(C)C#N)n1 | 24.9 µM (active) | 
CN(C)NC(=O)CCC(=O)O |  | inactive
CC1=NNC(=O)N(/N=C/c2cccnc2)C1 | 27.5 µM (active) | 
CSC1=N[C@@](C)(c2ccccc2)C(=O)N1Nc1ccccc1 |  | inactive
Cc1cc(C2CC2)nc(Nc2ccccc2)n1 | 0.52 µM (active) | 
CCC(=O)Nc1ccc(Cl)c(Cl)c1 | 32.1 µM (active) | 
CCOC(=O)COc1cc(-c2nn(C)c(OC(F)F)c2Cl)c(F)cc1Cl | 50 µM (active) | 
C[N+]1(C)CCCCC1 | 50 µM (active) | 
COP(=O)(OC)SCn1c(=O)oc2cc(Cl)cnc21 | 38.6 µM (active) | 
CSc1nnc(C(C)(C)C)c(=O)n1N |  | inactive
CCCOc1nn(C(=O)NS(=O)(=O)c2ccccc2C(=O)OC)c(=O)n1C |  | inactive
CC(C)N(C(=O)SCC(Cl)=C(Cl)Cl)C(C)C | 67.5 µM (active) | 
CN1COCN(Cc2cnc(Cl)s2)C1=N[N+](=O)[O-] |  | inactive
CNc1cnn(-c2cccc(C(F)(F)F)c2)c(=O)c1Cl | 3.99 µM (active) | 

Compound | AC50 | outcome
CN(C)C(=O)Nc1cccc(C(F)(F)F)c1 | 24.7 µM (active) | 
Nc1c(Cl)cc([N+](=O)[O-])cc1Cl | 7.36 µM (active) | 
S=C1NCCN1 |  | inactive
CCOP(=S)(OCC)OC(Cl)C(Cl)(Cl)Cl (stereo not given) | 74.3 µM (active) | 
C[Si](Cn1cncn1)(c1ccc(F)cc1)c1ccc(F)cc1 | 5.08 µM (active) | 
CCOP(=S)(OCC)Oc1cc(C)nc(C(C)C)n1 | 33 µM (active) | 
CC(C)=CC1C(C(=O)OCN2C(=O)C3=C(CCCC3)C2=O)C1(C)C (stereo not given) | 50 µM (active) | 
O=[N+]([O-])c1cc(C(F)(F)F)c(Cl)c([N+](=O)[O-])c1Nc1ncc(C(F)(F)F)cc1Cl | 9.68 µM (active) | 
CCCCOC(=O)c1ccccc1C(=O)O | 36.1 µM (active) | 
CCOP(=S)(OCC)SCCSCC |  | inactive
CCCCN(CC)c1c([N+](=O)[O-])cc(C(F)(F)F)cc1[N+](=O)[O-] | 35.4 µM (active) | 
CCOP(=S)(OCC)Oc1ccc([N+](=O)[O-])cc1 | 15.4 µM (active) | 
CCc1cccc(C)c1N(C(=O)CCl)C(C)COC (stereo not given) | 62.6 µM (active) | 
CC(COc1ccc(Oc2ccccc2)cc1)Oc1ccccn1 (stereo not given) | 77.4 µM (active) | 
CCc1cccc(CC)c1N(COC)C(=O)CCl | 50 µM (active) | 
CCOP(=O)(SC(C)CC)N1CCSC1=O (stereo not given) |  | inactive
CSc1nc(NC(C)C)nc(NC(C)C)n1 | 22.4 µM (active) | 
CON=C(C(=O)OC)c1ccccc1CON=C(C)c1cccc(C(F)(F)F)c1 | 50 µM (active) | 
CC(C1CC1)C(O)(Cn1cncn1)c1ccc(Cl)cc1 (stereo not given) | 17 µM (active) | 
CC[C@H](C)[C@H]1O[C@]2(C=C[C@@H]1C)C[C@@H]1C[C@@H](C/C=C(\C)[C@@H](O[C@H]3C[C@H](OC)[C@@H](O[C@H]4C[C@H](OC)[C@@H](NC)[C@H](C)O4)[C@H](C)O3)[C@@H](C)/C=C/C=C3\CO[C@@H]4[C@H](O)C(C)=C[C@@H](C(=O)O1)[C@]34O)O2 | 13.4 µM (active) | 
